Data published in PubChem BioAssay.

These compounds were tested against Voltage-gated potassium channel subunit beta-2 (Rattus norvegicus) (UniProt P62483) (assay: enhancers of rat Kvbeta2 NADPH turnover – biochemical, NADPH fluorescence, primary screen (AID 623;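 note: fluorescence intensity change per second fitted from 20 to 320 s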)). Details: Recombinant KvBeta, NADPH fluorescence decrease slope, 10 min; at 10 µM; stronger effect = lower value;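 active = NADPH fluorescence slope more negative than the mean of all samples by about 3 SD, 99.7% confidence; inactive = the rest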.
Chain of Voltage-gated potassium channel subunit beta-2 (Rattus norvegicus) (P62483 whole entry, looked up): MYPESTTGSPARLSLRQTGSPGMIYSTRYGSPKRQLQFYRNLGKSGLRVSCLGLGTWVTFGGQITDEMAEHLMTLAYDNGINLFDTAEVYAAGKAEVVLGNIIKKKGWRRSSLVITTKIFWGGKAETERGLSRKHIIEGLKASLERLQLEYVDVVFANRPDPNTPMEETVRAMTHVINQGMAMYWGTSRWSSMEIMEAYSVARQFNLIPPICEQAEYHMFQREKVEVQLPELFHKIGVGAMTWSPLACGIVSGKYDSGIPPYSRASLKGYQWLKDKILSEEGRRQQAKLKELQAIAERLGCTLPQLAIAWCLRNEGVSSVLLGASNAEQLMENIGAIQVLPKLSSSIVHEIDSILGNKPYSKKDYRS

NADPH fluorescence slope, inactive:
COc1ccccc1N1CCN(C(=O)c2cc(-c3ccc(Cl)c(Cl)c3)on2)CC1 -7.4e-05
COc1ccc(CN(CC(=O)NCC2CCCO2)C(=O)CCC(=O)Nc2cc(C)on2)cc1 (centres undefined) -1.6e-05
CCc1ccc2[nH]c(=O)c(C(c3nnnn3CC3CCCO3)N3CCN4CCCC4C3)cc2c1 (centres undefined) -5.9e-05
COc1ccc(OC)c(NC(=O)C23CCC(C)(C(=O)C2)C3(C)C)c1 (centres undefined) -0.00015
CC(C)(C)NS(=O)(=O)c1ccc(CCC(=O)O)cc1 -4.3e-05
COc1ccc(COC(=O)c2n[nH]c3ccccc23)cc1F -5.5e-05
O=C(NC1CCCC1)C(NS(=O)(=O)c1cccc2nsnc12)c1ccccc1 (centres undefined) 1.1e-05
COc1ccc(C(C)NC(=O)c2ccoc2C)cc1OC (centres undefined) -2.1e-05
Cc1ccc(C(O)c2nc3ccccc3n2C(C)C)cc1 (centres undefined) -1.7e-05
CCOC(=O)c1cc(CC)sc1NC(=O)COC -7.5e-06
COc1ccccc1C1N(c2ccc(F)cc2)C(=O)C2CCCN21 (centres undefined) -7.5e-05
CCC1CCCCN1CCCNC(=O)c1ccc(CS(=O)(=O)Cc2ccccc2F)o1 (centres undefined) -5.4e-05
Cc1cc(C)n2nc(SCC(=O)N(C)Cc3ccccc3)nc2n1 -6.2e-06
O=C(NCC(=O)N(c1cccnc1)C(C(=O)NC1CCCCC1)c1cccnc1)c1ccco1 (centres undefined) -5.1e-05
O=C(Nc1sccc1C(=O)NCc1ccco1)c1cccnc1 -3.3e-05
COc1ccc(Cl)c(N2CCN(CCCNC(=O)Nc3ccc(C)cc3)CC2)c1 -5.7e-05
Cc1cccc(OCC(=O)Nc2cc(C)ccc2O)c1 -2.2e-05
COCc1nnc(SCC(=O)NC(C)c2ccccc2)n1-c1ccccc1 (centres undefined) -3.6e-05
COc1ccccc1N(CC(=O)NC1CCCC1)C(=O)c1csnn1 -2.7e-05
Cc1cccc(NC(=O)CCCCCN2C(=O)c3ccccc3C2=O)n1 -6.5e-05
O=C(Cc1cccs1)N(c1ccccc1)C1C=CS(=O)(=O)C1 (centres undefined) -5.4e-05
Cc1ccc(Cn2c(SCC(N)=O)nc3c2c(=O)n(C)c(=O)n3C)cc1 1e-05
COc1cccc(CN2C(=O)C3(C(C#N)=C(N)OC4=C3C(=O)CCC4)c3ccccc32)c1 (centres undefined) -5.5e-05
COc1cccc(OCc2nnc(SCC(=O)OCc3ccccc3)o2)c1 -4.9e-06
